Laboratory results: PubChem BioAssay AID743187 (National Center for Advancing Translational Sciences (NCATS), 2013)
Some of the results follow. Results filed as inconclusive are left out. Calls of active or inactive are those of the source. The call rests on the fitted dose curve; in most records, active means well fitted inhibition curve with a large enough effect; inconclusive means small, poorly fitted or top-dose-only effect; inactive means no such curve, though single readings can be large or run the other way.

molecular target: Peroxisomal multifunctional enzyme type 2 (Homo sapiens) (UniProt P51659); test: Extended Characterization of HPGD Inhibitors: Counterscreen Against HSD17b4; conditions: purified HSD17B4, estradiol/NAD+, NADH fluorescence; series mostly up to 57.1 µM; activity change, negative = inhibition: at the top concentration
Sequence (P51659 whole entry, looked up): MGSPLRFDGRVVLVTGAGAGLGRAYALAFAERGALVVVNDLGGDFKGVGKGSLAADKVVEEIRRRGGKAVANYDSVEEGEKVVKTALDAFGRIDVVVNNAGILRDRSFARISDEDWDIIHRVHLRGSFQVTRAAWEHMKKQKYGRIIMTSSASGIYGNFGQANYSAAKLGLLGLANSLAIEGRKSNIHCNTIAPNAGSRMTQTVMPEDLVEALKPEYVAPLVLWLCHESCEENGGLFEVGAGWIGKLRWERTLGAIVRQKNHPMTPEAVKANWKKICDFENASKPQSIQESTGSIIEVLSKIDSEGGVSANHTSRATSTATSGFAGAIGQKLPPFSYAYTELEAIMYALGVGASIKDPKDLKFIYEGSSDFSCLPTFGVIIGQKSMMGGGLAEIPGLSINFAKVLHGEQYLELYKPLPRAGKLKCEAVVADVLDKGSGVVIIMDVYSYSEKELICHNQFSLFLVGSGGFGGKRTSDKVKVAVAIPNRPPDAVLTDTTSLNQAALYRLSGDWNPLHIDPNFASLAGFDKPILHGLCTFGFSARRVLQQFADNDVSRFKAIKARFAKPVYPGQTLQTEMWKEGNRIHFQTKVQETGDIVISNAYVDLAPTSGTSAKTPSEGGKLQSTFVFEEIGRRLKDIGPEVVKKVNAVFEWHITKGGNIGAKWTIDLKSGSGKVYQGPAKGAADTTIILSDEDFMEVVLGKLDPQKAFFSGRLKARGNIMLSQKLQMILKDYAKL
Excerpt: The central role of HPGD is to inactivate prostaglandins such as prostaglandin E2 (PGE2) or prostaglandin D2 (PGD2). These prostaglandins are involved in a number of processes, including inflammation, differentiation, and cellular signaling, which makes HPGD an important target for pharmacological intervention. The […] enzyme 17b-hydroxysteroid dehydrogenase […] (HSD17b4 catalyzes the NAD+-dependent oxidation of a variety of substrates including acyl-CoAs, androgens and neurosteroids, as well as bile acids. HSD17b4 activity was screened by utilizing an electron donor (estradiol) and NAD+ as an electron acceptor/cofactor. An increase in the fluorescence intensity due to conversion of NAD+ to NADH was used to measure the enzyme activity.. NIH Chemical Genomics Center [NCGC] NIH Molecular Libraries Probe Centers Network [MLPCN] MLPCN Grant: MH084681 Assay Submitter (PI): Structural Genomics Consortium
3 uL of enzyme (final concentration 100 nM) or buffer were dispensed into a 1,536-well solid-bottom black plate (Greiner Bio One, Monroe, NC) followed by pin-tool transfer (23 nL) of compound (final concentration range 324 pM to 57.2 uM) and control (CID-24867619, final concentration range 5.23 nM to 11.4 uM). Samples were incubated (RT, protected from light) for 15 minutes followed by a 1 uL substrate addition of NAD+ and Estradiol (final concentrations of 1 mM and 50 uM, respectively, in 15% DMSO). Plates were centrifuged at 1,000 rpm for 15 seconds, then read immediately on a ViewLux High-throughput CCD imager (Perkin-Elmer) equipped with standard UV fluorescence optics (340 nm excitation, 450 nm emission), incubated for 1 hour (RT, protected from light) followed by a second read. Data were normalized ([…]) against no-enzyme (positive) and enzyme-containing (neutral) wells.

Row | SMILES | activity change, negative = inhibition | Potency
1 | FC(F)(F)c1cccc(N2CCN(C(=S)Nc3ccncc3)CC2)c1 | -27.4% (inactive) | 
2 | COc1ccnc(NC(=S)N2CCN(c3ncc(C(F)(F)F)cc3Cl)CC2)c1 | -22.7% (inactive) | 
3 | COc1cccc(NC(=S)N2CCN(c3ccccc3C(F)(F)F)CC2)n1 | -11.1% (inactive) | 
4 | Cc1cc(C)nc(NC(=S)N2CCN(c3cccc(C#N)c3)CC2)c1 | -28.4% (inactive) | 
5 | Cc1cc(C)nc(NC(=S)N2CCN(c3ccc(Cl)cc3C(F)(F)F)CC2)c1 |  | 24.1 µM (active)
6 | Cc1cc(-c2nnc3n2CCCCC3)c(C)n1-c1cccc(Cl)c1 | -8.23% (inactive) | 
7 | COc1cccc(NC(=S)N2CCN(c3ccc(Cl)cc3Cl)CC2)n1 | -23.8% (inactive) | 
8 | Cc1cc(C)nc(NC(=S)N2CCN(c3ccc4nonc4c3)CC2)c1 | 0.76% (inactive) | 
